This is an account of results in PubChem BioAssay (NCI).

Among the test systems are HCT-15 colon; HT29 colon; SNB-75 CNS; SNB-19 CNS; U251 CNS; PC-3 prostate; SK-MEL-5 melanoma; UACC-62 melanoma; LOX IMVI melanoma; SK-MEL-28 melanoma; SK-MEL-2 melanoma; EKVX NSCLC; SN12C renal; UO-31 renal; TK-10 renal; ACHN renal; CAKI-1 renal; A498 renal; CCRF-CEM leukemia; MOLT-4 leukemia.
Holding throughout (test): NCI-60 one-dose screen, 48 h (100 = growth as untreated, 0 = no growth, -100 = all killed)
What all share (details): 10 µM unless noted

This is part of a sample that, as a whole, favours compounds with a hit. Of some 83,000 tested, about 20% had one in any assay.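 The test compound was applied at a single concentration to cells in 96-well plates for 48 hours, and percent growth was recorded.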 A number with no mark means an inactive call. Calls of active or inactive are those of the source. The calls were made as follows: active = growth percent below 10; inactive = the rest.

For `NC(=N\N=C/Cc1ccccc1)/C(N)=N\N=C\Cc1ccccc1`, the growth in the test with HCT-15 colon was 94.9%; with HT29 colon it was 120%; with SNB-75 CNS, 98.5%; with SNB-19 CNS, 96.6%; in the test with U251 CNS it was 106%; in the test with PC-3 prostate, 101%. The growth was 107% in the test with SK-MEL-5 melanoma; 96.1% with UACC-62 melanoma; 96.8% in the test on LOX IMVI melanoma; 120% in the test with SK-MEL-28 melanoma; 108% in the test on SK-MEL-2 melanoma; 110% in the test on EKVX NSCLC. For the same molecule, the growth with SN12C renal was 102%; in the test with UO-31 renal, 91.2%; in the test with TK-10 renal it was 110%; with ACHN renal, 94.8%; in the test on CAKI-1 renal it was 102%; in the test with A498 renal it was 90.1%. The values for the growth with CCRF-CEM leukemia and in the test on MOLT-4 leukemia were 95.8% and 100%, respectively.

For the molecule `CC1=C([Se]CC(OC(=O)[C@@H](CSSC(C)(C)C)NC(=O)C(C)(C)C)C(=O)NCCCCCC(=O)OCc2ccccc2)C(=O)c2ccccc2C1=O` (some centres undefined), the growth in the test on HCT-15 colon is 20.4%; in the test on HT29 colon, -29.5% (active); with SNB-75 CNS, -92.5% (active); in the test on SNB-19 CNS, -73.5% (active); in the test with U251 CNS, -37.5% (active); in the test with PC-3 prostate, -20.8% (active). Further, the growth in the test on SK-MEL-5 melanoma was -48.8% (active); with UACC-62 melanoma it was -30.6% (active); in the test with LOX IMVI melanoma, 4.76% (active); in the test with SK-MEL-28 melanoma, -27.3% (active); in the test on SK-MEL-2 melanoma, -24.2% (active); in the test with EKVX NSCLC it was -24.2% (active). Also, the growth with SN12C renal is 2.42% (active); in the test on UO-31 renal, -78.5% (active); in the test with TK-10 renal, -29.3% (active); in the test with ACHN renal, -10.9% (active); in the test with CAKI-1 renal, -19.3% (active); in the test on A498 renal, -5.18% (active). Also, the growth in the test with CCRF-CEM leukemia is 3% (active); in the test with MOLT-4 leukemia it was 5.23% (active).

Turning to `O=C(NCCNC(=O)Oc1cccc2ccccc12)Oc1cccc2ccccc12`, the growth with HCT-15 colon was 99.6%; in the test on HT29 colon, 108%; with SNB-75 CNS it was 89.5%; in the test with SNB-19 CNS, 94.5%; in the test with U251 CNS, 116%; with PC-3 prostate, 78.5%. Also, the growth in the test with SK-MEL-5 melanoma was 85.9%; in the test with UACC-62 melanoma, 91.1%; in the test with LOX IMVI melanoma it was 81.9%; in the test on SK-MEL-28 melanoma, 128%; with SK-MEL-2 melanoma it was 88.7%; with EKVX NSCLC it was 92.9%. Also, the growth with SN12C renal is 105%; in the test on UO-31 renal, 45.4%; with TK-10 renal, 92.3%; with ACHN renal, 85.3%; with CAKI-1 renal, 95%; with A498 renal it was 89.2%. Moreover, the growth in the test with CCRF-CEM leukemia is 65.2%; with MOLT-4 leukemia it was 80.6%.

As to `O=C(/C=C/c1ccc([N+](=O)[O-])cc1)c1ccc2c3c(cccc13)CC2`, the growth in the test with HCT-15 colon was 59.5%; in the test on HT29 colon, 77.2%; in the test on SNB-75 CNS it was 89%; in the test on SNB-19 CNS, 82.6%; with U251 CNS it was 13.7%; in the test on PC-3 prostate it was 52.9%. In addition, the growth is 97.8% in the test on SK-MEL-5 melanoma; 80.2% in the test with UACC-62 melanoma; 67.6% in the test on LOX IMVI melanoma; 63.9% with SK-MEL-28 melanoma; -24.8% (active) in the test with SK-MEL-2 melanoma; 87.3% with EKVX NSCLC. Besides, the growth is 89.8% in the test with SN12C renal; 19.2% in the test on UO-31 renal; 107% in the test with TK-10 renal; 99.1% in the test on ACHN renal; 72.1% in the test with CAKI-1 renal; -63.2% (active) in the test with A498 renal. The growth is 35.5% with CCRF-CEM leukemia and 62.7% in the test with MOLT-4 leukemia.

With `COc1ccc2nc(N/N=C(\C)c3ccccn3)cc(C)c2c1`, the growth in the test with HCT-15 colon is -48.5% (active); with HT29 colon it was -45.5% (active); with SNB-75 CNS, -7.43% (active); in the test with SNB-19 CNS it was 23.9%; with U251 CNS, -85.5% (active); with PC-3 prostate, 12.9%. The growth was -86.2% (active) in the test with SK-MEL-5 melanoma; -44.2% (active) in the test on UACC-62 melanoma; -99.1% (active) in the test on LOX IMVI melanoma; 20% in the test with SK-MEL-28 melanoma; -22.8% (active) in the test with SK-MEL-2 melanoma; -84.4% (active) with EKVX NSCLC. Moreover, the growth with SN12C renal is 11.8%; with UO-31 renal it was -31% (active); with TK-10 renal it was 18.4%; with ACHN renal it was -13.8% (active); with CAKI-1 renal it was -3.71% (active); in the test on CCRF-CEM leukemia, -37.4% (active). Also, in the test on MOLT-4 leukemia, the growth is -49.9% (active).

With `O=C(NC1CCS(=O)(=O)C1)c1ccc(C(=O)c2ccccc2)cc1` (centres undefined), the growth is 101% in the test with HCT-15 colon; 106% in the test on HT29 colon; 90.9% in the test on SNB-75 CNS; 97.9% in the test with SNB-19 CNS; 90.1% in the test with U251 CNS; 101% in the test on PC-3 prostate. Besides, the growth was 110% with SK-MEL-5 melanoma; 95.6% with UACC-62 melanoma; 95.6% in the test with LOX IMVI melanoma; 89.2% in the test with SK-MEL-28 melanoma; 7.36% (active) in the test with SK-MEL-2 melanoma; 96.3% in the test on EKVX NSCLC. The growth in the test on SN12C renal is 105%; with UO-31 renal, 76.5%; in the test with TK-10 renal, 137%; with ACHN renal, 98.1%; with CAKI-1 renal, 98.2%; in the test on A498 renal, 110%. The figures for the growth with CCRF-CEM leukemia and in the test with MOLT-4 leukemia were 127% and 109%, respectively.

With `COc1ccc2ncccc2c1Cc1c(OC)ccc2ncccc12`, the growth in the test with HCT-15 colon was 57.8%; in the test with HT29 colon it was 30%; with SNB-75 CNS, 44.1%; in the test with SNB-19 CNS it was 82.2%; in the test on U251 CNS it was 57.4%; with PC-3 prostate it was 74.6%. Besides, the growth in the test with SK-MEL-5 melanoma is 60.5%; with UACC-62 melanoma, 58%; in the test on LOX IMVI melanoma, 68.4%; with SK-MEL-28 melanoma, 77.4%; in the test with SK-MEL-2 melanoma, 75.6%; in the test with EKVX NSCLC, 85.4%. Further, the growth was 89.4% in the test with SN12C renal; 55.6% in the test with UO-31 renal; 89.2% in the test on TK-10 renal; 86.1% in the test with ACHN renal; 57.6% with CAKI-1 renal; 60.4% in the test on A498 renal. The growth in the test on CCRF-CEM leukemia was 70.7%; with MOLT-4 leukemia, 57.9%.

For `COc1ccc(CNC(=O)c2c(C)n([O-])c3ccc(OC)cc3[n+]2=O)cc1`, the growth with HCT-15 colon is 103%; in the test with HT29 colon, 93.2%; in the test on SNB-75 CNS it was 99.1%; with SNB-19 CNS, 97.8%; in the test on U251 CNS, 96.3%; in the test with PC-3 prostate it was 80.5%. For the same molecule, the growth with SK-MEL-5 melanoma was 95%; in the test on UACC-62 melanoma it was 94.9%; in the test on LOX IMVI melanoma it was 101%; in the test on SK-MEL-28 melanoma, 108%; in the test on SK-MEL-2 melanoma it was 102%; in the test with EKVX NSCLC it was 87.8%. The growth was 108% in the test on SN12C renal; 21.9% in the test on UO-31 renal; 104% in the test on TK-10 renal; 111% in the test with ACHN renal; 230% in the test on CAKI-1 renal; 104% in the test on A498 renal. Moreover, the results for the growth with CCRF-CEM leukemia and with MOLT-4 leukemia were 100% and 103%, respectively.
